Assay outcomes deposited in PubChem BioAssay by National Center for Advancing Translational Sciences (NCATS).
NPC1 promoter act: activators of NPC1 promoter | Huh7 NPC1 promoter luciferase reporter, 24 h | 320,000 compounds, 2.4% hits | Potency, µM (titrated, usually from 9.22 µM), hits mostly activators | AID 485313; also: nearly all actives have a fitted effect of over 60% in size
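Luminescence from an NPC1 promoter-driven luciferase reporter in stably transfected Huh7 cells was measured after 24 h compound treatment at 37 °C, followed by 10 min ambient incubation with luciferase detection reagent.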
ELG1 genotox: genotoxicity induction in ELG1-luciferase HEK293T cells; HEK293T ELG1-luciferase reporter, luminescence, 16 h; Potency, µM (highest dose often 46 µM), hits mostly activators; 330,000 compounds, 1.3% hits; AID 504466; also: nearly all actives have a fitted effect of over 60% in size
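16 hr compound incubation (37 °C, 5% CO2) of HEK293T cells carrying luciferase-tagged ELG1; luciferase then measured by ONE-Glo luminescence after 30 min at RT.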
Rab9 promoter act: activators of Rab9 promoter. AID 485297. Potency, µM (series often up to 9.22 µM), usual class: activators. 320,000 compounds, 2.8% hits. Huh7 Rab9 promoter-luciferase reporter, luminescence, 24 h; also: nearly all actives have a fitted effect of over 60% in size
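Luminescence read-out: Huh7 cells stably expressing Rab9-luciferase, treated 24 h with compound at 37 °C, then lysed with luciferase reagent for 10 min at ambient before reading.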
FLuc counter: inhibits or activates purified firefly luciferase, miR-21 counter-screen; P08659; Potency, µM (titrated, usually from 57.5 µM), actives largely listed as inhibitors; purified FLuc, Km substrates, luminescence inhibition; 360,000 compounds, 6.9% hits; also: nearly all actives have a fitted effect of over 55% in size
Target sequence (P08659 whole entry, looked up): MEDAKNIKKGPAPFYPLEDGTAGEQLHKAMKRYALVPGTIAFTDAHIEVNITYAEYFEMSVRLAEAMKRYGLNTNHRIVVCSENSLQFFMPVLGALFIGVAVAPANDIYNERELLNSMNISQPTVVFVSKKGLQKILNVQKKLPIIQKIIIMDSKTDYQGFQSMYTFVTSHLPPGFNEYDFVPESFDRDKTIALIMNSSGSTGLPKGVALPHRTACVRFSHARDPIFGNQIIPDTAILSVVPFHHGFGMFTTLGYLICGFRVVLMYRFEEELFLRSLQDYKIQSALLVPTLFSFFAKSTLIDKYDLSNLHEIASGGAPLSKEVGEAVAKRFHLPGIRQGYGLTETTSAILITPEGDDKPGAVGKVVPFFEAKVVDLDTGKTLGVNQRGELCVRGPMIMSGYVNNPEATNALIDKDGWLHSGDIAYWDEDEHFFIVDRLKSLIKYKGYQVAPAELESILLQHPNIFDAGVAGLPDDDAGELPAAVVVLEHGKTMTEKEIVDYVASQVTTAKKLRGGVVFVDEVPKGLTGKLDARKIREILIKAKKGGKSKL
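Biochemical qHTS of compounds, final roughly 60 µM downward over six points, against 10 nM purified firefly luciferase using Km concentrations of substrates (10 uM D-luciferin, 10 uM ATP) in Tris acetate pH 7.5 buffer; luminescence output.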
ELG1 DNA repair: ELG1-dependent DNA repair inhibition | 330,000 compounds, 2.3% hits | AID 504467 | Potency, µM (doses to about 46.1 µM), usual class: inhibitors | HEK293T ELG1-luciferase reporter, luminescence, 16 h; DNA damage induced by 5-fluorouridine; also: nearly all actives have a fitted effect of over 55% in size
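DMSO vehicle served as the neutral condition. Each well held 2,000 cells given 5-fluorouridine plus compound; after 16 hr at 37 °C/5% CO2, ONE-Glo was added and luciferase measured 30 min later.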
SMN2 splice up: enhancers of SMN2 splice variant expression. HEK293 SMN2-luciferase splicing reporter, luminescence, 30-36 h. Potency, µM (doses to about 46.1 µM), usual class: activators. 210,000 compounds, 2.8% hits. AID 1458; also: nearly all actives have a fitted effect of over 55% in size
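qHTS luciferase splicing reporter: luminescence rises when SMN2 exon 7 is included in transfected HEK293 cells. Compound exposure lasted 30-36 h at 37C, with 4.5 mM final sodium butyrate as control, followed by a ONE-Glo read.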
Of the large screens only hits and unclear results are named; the others gave an inactive call. In the library only some 9.3% were active in any assay of this set; here they are far more common. Calls follow the shape of the dose curve; as a rule, active = well fitted curve in the direction sought with a large enough effect; inconclusive = small, poorly fitted or top-dose-only effect, or another doubt; inactive = no such curve, though single readings can be large; an effect the other way counts as inactive or inconclusive.

O=C1C=CCCC1	none
Cc1ccc(C(=O)Cc2nc3ccccc3[nH]2)cc1	NPC1 promoter act 2µM, ELG1 genotox 3.5µM, Rab9 promoter act 4.5µM, FLuc counter 6µM, ELG1 DNA repair inconclusive (no result: SMN2 splice up)
O=C(Nc1ccc(C(=O)NCc2ccccc2)cc1)C1=CSCCO1	ELG1 DNA repair inconclusive (no result: SMN2 splice up)
CC(=O)c1ccc(NC(=S)N2CCCCCC2)cc1	ELG1 genotox inconclusive, Rab9 promoter act inconclusive, FLuc counter inconclusive, ELG1 DNA repair inconclusive, SMN2 splice up inconclusive
CCn1c(=O)n(-c2ccc3c(c2)OCO3)c2nc(-c3ccc(C(C)C)cc3)nc(C(N)=O)c21	none (no result: NPC1 promoter act, ELG1 genotox, Rab9 promoter act, ELG1 DNA repair)
COc1ccc(-c2cc(C(=O)N3CC(C)CC(C)C3)c3ccccc3n2)cc1 (configuration not stated)	FLuc counter inconclusive (no result: SMN2 splice up)
Cn1c(C(=O)NCc2ccccc2)cc2oc3ccccc3c21	Rab9 promoter act inconclusive, FLuc counter 13µM, ELG1 DNA repair inconclusive, SMN2 splice up 32µM
Cc1ccc(/C=N/Nc2ccc(Cl)c(C(=O)O)c2)s1	NPC1 promoter act 0.316µM, ELG1 genotox inconclusive, Rab9 promoter act 0.316µM, FLuc counter 4.78µM, ELG1 DNA repair inconclusive, SMN2 splice up 0.891µM
COC(=O)c1ccc(CSc2nnc(C)s2)cc1	NPC1 promoter act inconclusive, Rab9 promoter act 3.5µM, FLuc counter inconclusive, ELG1 DNA repair inconclusive, SMN2 splice up 25µM
COc1cccc(NC(=O)CNC(=O)[C@@H]2Cc3ccccc3CN2C(=O)OC(C)(C)C)c1	none (no result: SMN2 splice up)
Cc1cc(C)c2sc(NC(=O)c3ccc([N+](=O)[O-])o3)nc2c1	FLuc counter 13.5µM, ELG1 DNA repair inconclusive (no result: SMN2 splice up)
Cc1ccc(-c2csc3ncnc(SCC(=O)NCC4CCCO4)c23)cc1 (configuration not stated)	none (no result: SMN2 splice up)
CS/C(=C/[N+](=O)[O-])Nc1cccc2c1C(C)CC2(C)C (configuration not stated)	FLuc counter inconclusive
O=C1/C(=C\c2ccco2)CCC/C1=C\c1ccco1	NPC1 promoter act 4µM, ELG1 genotox 15µM, Rab9 promoter act 3.2µM, FLuc counter 4.8µM, ELG1 DNA repair inconclusive, SMN2 splice up 18µM
C[C@@H]1COC(=O)[C@H](CC(=O)OC(C)(C)C)C/C=C\C[C@@H](CC(=O)N(CCO)Cc2ccccc2)C(=O)N1	none (no result: NPC1 promoter act, Rab9 promoter act, FLuc counter, SMN2 splice up)
O=c1cc(/C=C/c2ccccc2)oc2ccccc12	NPC1 promoter act inconclusive, ELG1 genotox 2.6µM, Rab9 promoter act 2.2µM, FLuc counter 6µM, ELG1 DNA repair inconclusive, SMN2 splice up 11µM
Cc1c(C(=O)N2CCC(C)CC2)sc2ncnc(N3CCN(c4ccccc4)CC3)c12	none
CC(=O)Nc1ncc(Cc2cccc(Cl)c2)s1	none (no result: SMN2 splice up)
Oc1ccccc1/C=N/c1c(-c2ccco2)nc2ccccn12	NPC1 promoter act inconclusive, ELG1 genotox inconclusive, Rab9 promoter act inconclusive, FLuc counter 27µM, ELG1 DNA repair inconclusive
Cc1nc2c(-c3ccc(F)cc3)c(C)nn2c(C)c1CCC(=O)NCc1ccc(Cl)cc1	none (no result: NPC1 promoter act, ELG1 genotox, Rab9 promoter act, ELG1 DNA repair)
O=C(NC1CCCC1)C(c1ccncc1)N(C(=O)c1ccco1)c1ccc(F)c(Cl)c1 (configuration not stated)	none (no result: SMN2 splice up)
O=C(O)CCn1c(=O)c2cccn2c2cccnc21	none (no result: NPC1 promoter act, ELG1 genotox, Rab9 promoter act, ELG1 DNA repair)
COc1ccc(-c2[nH]ncc2CN2CCC(OCc3cccnc3)CC2)c(F)c1	none (no result: SMN2 splice up)
CCOc1ccc2nc(SCC(=O)Nc3ccc4[nH]c(=O)[nH]c4c3)[nH]c2c1	FLuc counter 13µM (no result: SMN2 splice up)
Cc1ccc(C2C3C(=O)N(c4ccccc4)C(=O)C3N3CCCN23)cc1 (configuration not stated)	none (no result: SMN2 splice up)
c1coc(C2Nc3ccccc3-c3nc4ccccc4n32)c1 (configuration not stated)	NPC1 promoter act inconclusive, ELG1 genotox inconclusive, Rab9 promoter act inconclusive, FLuc counter 21µM, ELG1 DNA repair inconclusive, SMN2 splice up 18µM
CCc1ccc(C(=O)c2cn(CC(=O)Nc3ccc(F)cc3)c3ccc(F)cc3c2=O)cc1	none (no result: NPC1 promoter act, ELG1 genotox, Rab9 promoter act, ELG1 DNA repair)
O=C(Nc1ccccc1)OCc1cncs1	ELG1 DNA repair inconclusive
O=c1[nH]c2ccccc2cc1CN(CC1CCCO1)S(=O)(=O)c1ccccc1 (configuration not stated)	none (no result: SMN2 splice up)
O=C(Nc1nc2c(F)cc(F)cc2s1)c1ccc([N+](=O)[O-])o1	NPC1 promoter act 2.24µM, Rab9 promoter act 1.58µM, FLuc counter 16.9µM, ELG1 DNA repair inconclusive (no result: SMN2 splice up)
Cc1c(Cc2ccccc2)c(=O)oc2cc(OC(C)C(=O)NCC3CCC(C(=O)O)CC3)c(Cl)cc12 (configuration not stated)	ELG1 DNA repair inconclusive (no result: SMN2 splice up)
COc1ccc(CCNS(=O)(=O)c2ccc(F)c(C(=O)Nc3ccc(Cl)cc3)c2)cc1OC	none (no result: NPC1 promoter act, ELG1 genotox, Rab9 promoter act, ELG1 DNA repair, SMN2 splice up)
C/C(=C\C(=O)c1ccccc1)Nc1ccc2c(c1)OCO2	NPC1 promoter act 2.8µM, ELG1 genotox inconclusive, Rab9 promoter act 4µM, FLuc counter 3.8µM, ELG1 DNA repair inconclusive, SMN2 splice up 22µM
